From publication PMC4336329 (PLoS ONE, 2015)
In all, about 310,000 compounds went through this assay and about 14,000 (4.5%) showed an effect of 50% or more. The effect is printed as a negative number. For the sample, strong results were picked, then their nearest neighbours and some compounds at random.
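Also: peak tail current of the secondary pulse compared with the same well before compound.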

The compounds below were run against human ether-à-go-go-related gene (hERG) potassium channel (human, UniProt Q12809) (assay: primary screen, population patch clamp on CHO cells stably expressing hERG; higher = less effect of the substance).
Sequence of human ether-à-go-go-related gene (hERG) potassium channel (Q12809 whole entry, looked up): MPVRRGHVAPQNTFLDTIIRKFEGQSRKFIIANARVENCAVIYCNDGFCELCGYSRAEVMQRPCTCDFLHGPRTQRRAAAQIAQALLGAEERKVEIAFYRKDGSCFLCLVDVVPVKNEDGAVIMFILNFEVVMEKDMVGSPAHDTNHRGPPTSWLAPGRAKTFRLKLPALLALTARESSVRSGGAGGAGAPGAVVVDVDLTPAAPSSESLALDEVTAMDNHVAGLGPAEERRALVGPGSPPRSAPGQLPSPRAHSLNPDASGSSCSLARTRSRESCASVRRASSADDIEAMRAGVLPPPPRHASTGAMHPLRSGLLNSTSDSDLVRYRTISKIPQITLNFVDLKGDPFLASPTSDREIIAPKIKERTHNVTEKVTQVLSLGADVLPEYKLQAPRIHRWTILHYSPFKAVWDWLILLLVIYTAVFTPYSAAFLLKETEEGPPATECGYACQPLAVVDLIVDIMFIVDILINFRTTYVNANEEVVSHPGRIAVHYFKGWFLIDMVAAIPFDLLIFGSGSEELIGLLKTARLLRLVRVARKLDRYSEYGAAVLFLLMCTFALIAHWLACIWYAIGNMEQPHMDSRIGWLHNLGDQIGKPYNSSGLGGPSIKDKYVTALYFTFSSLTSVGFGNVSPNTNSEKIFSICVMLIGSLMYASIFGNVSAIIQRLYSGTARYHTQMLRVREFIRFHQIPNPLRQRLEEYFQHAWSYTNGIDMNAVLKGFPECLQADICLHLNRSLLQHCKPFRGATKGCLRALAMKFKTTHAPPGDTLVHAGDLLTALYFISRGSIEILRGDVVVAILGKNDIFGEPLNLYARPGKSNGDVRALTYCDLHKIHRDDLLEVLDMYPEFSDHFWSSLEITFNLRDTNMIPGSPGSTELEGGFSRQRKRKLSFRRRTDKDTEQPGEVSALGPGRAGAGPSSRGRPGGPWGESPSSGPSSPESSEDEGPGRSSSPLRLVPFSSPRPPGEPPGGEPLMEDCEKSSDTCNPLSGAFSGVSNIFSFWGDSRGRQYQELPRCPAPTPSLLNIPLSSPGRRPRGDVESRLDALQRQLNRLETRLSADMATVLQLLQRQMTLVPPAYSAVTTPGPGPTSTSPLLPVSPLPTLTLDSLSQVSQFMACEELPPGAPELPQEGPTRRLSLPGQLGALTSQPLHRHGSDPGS
In the case of Cc1cc(OCC(=O)N2CCN(c3ccccn3)CC2)cc(C)c1Br, the “hERG current change (%, negative = inhibition) at 10uM” value is reported as -32.3%. O=C(NC1CCN(C(=O)Nc2ccccc2Cl)CC1)c1ccccc1 was tested, and the “hERG current change (%, negative = inhibition) at 10uM” value was 4.22%. COc1ccc(OCC(=O)NCC(c2ccc(OC)cc2)N2CCCCC2)cc1 (centres unmarked) was tested, and the “hERG current change (%, negative = inhibition) at 10uM” value was -33.1%. In the case of O=C(NCCc1ccccn1)c1nc(Cn2cc(Br)cn2)no1, the “hERG current change (%, negative = inhibition) at 10uM” value is reported as 11.4%. For CCc1ccc(Nc2n[n+](-c3ccccc3)c(-c3ccc(N(CC)CC)cc3)s2)cc1.[Cl-], the “hERG current change (%, negative = inhibition) at 10uM” value was -36%. For O=C(NCc1ccccc1Cl)c1cccc(NC(=O)c2ccccc2)c1, the “hERG current change (%, negative = inhibition) at 10uM” value was -8.78%. For CC(C)CC1c2[nH]c3ccccc3c2CCN1CCCn1cccn1 (centres unmarked), the “hERG current change (%, negative = inhibition) at 10uM” value was -63.1%. For CCn1c(SCc2ccc([N+](=O)[O-])cc2)nnc1C(C)NC(=O)c1ccc(C)cc1 (centres unmarked), the “hERG current change (%, negative = inhibition) at 10uM” value was -33.6%. With C=CCNC(=O)/C(C#N)=C/c1c(N2CCCCCC2)nc2ccccn2c1=O the “hERG current change (%, negative = inhibition) at 10uM” value was -59.6%. For Cc1cc(C)c(S(=O)(=O)N2CCN(C(=O)CCn3nc(C)c(C)c3C)CC2)c(C)c1, the “hERG current change (%, negative = inhibition) at 10uM” value was -35.8%. In the case of COc1ccc2c(c1)c(CC(=O)Nc1ccc(C)cc1)c(C)n2C(=O)c1ccc(Cl)cc1, the “hERG current change (%, negative = inhibition) at 10uM” value is reported as -20.4%. In the case of CCOC(=O)C1(CCCc2ccccc2)CCN(C(=O)CCC2=NNC(=O)CC2)CC1, the “hERG current change (%, negative = inhibition) at 10uM” value is reported as 11.8%. CC1CCCN(C(=O)C2CCN(c3nc(-c4ccccc4)nc4c3CCC4)CC2)C1 (centres unmarked) was tested, and the “hERG current change (%, negative = inhibition) at 10uM” value was -55.1%. O=C(C1CC(=O)N(c2ccc(Cl)cc2)C1)N1CCC(c2nc3ccccc3[nH]2)CC1 (centres unmarked) was tested, and the “hERG current change (%, negative = inhibition) at 10uM” value was -71.6%. With Cc1noc(C(=O)N2CCN(c3ccccc3)CC2)c1Cl the “hERG current change (%, negative = inhibition) at 10uM” value was 6.13%. With Cc1ccc(C(=O)OCc2nnc(-c3ccccc3)o2)cc1S(=O)(=O)N1CCOCC1 the “hERG current change (%, negative = inhibition) at 10uM” value was -26.7%. COCCn1c(=N)c(C(=O)NCCc2ccccc2)cc2c(=O)n3cccc(C)c3nc21 was tested, and the “hERG current change (%, negative = inhibition) at 10uM” value was -82.9%. In the case of Cc1ccc(C(=O)NCCN2CCNC2=O)cc1, the “hERG current change (%, negative = inhibition) at 10uM” value is reported as 12.9%. CN1CCN(c2ncnc3nc[nH]c23)CC1 was tested, and the “hERG current change (%, negative = inhibition) at 10uM” value was 18.5%. For COc1ccc2cc(C(=O)C3CCCN(C(=O)c4sc(C)nc4C)C3)ccc2c1 (centres unmarked), the “hERG current change (%, negative = inhibition) at 10uM” value was -22.8%. For O=C(NC(=S)Nc1ccc(-c2nc3ncccc3o2)cc1)c1ccccc1F, the “hERG current change (%, negative = inhibition) at 10uM” value was 14.5%. With CSc1ccccc1OC1CCN(Cc2ccccc2)CC1.Cl the “hERG current change (%, negative = inhibition) at 10uM” value was -24.3%. Cc1cccc(Nc2sc(C(=O)c3cc4cc(Cl)ccc4o3)c(N)c2C#N)c1 was tested, and the “hERG current change (%, negative = inhibition) at 10uM” value was -2.78%. Cc1cccc(N2CCN(Cc3cc(=O)n4ccsc4n3)CC2)c1C was tested, and the “hERG current change (%, negative = inhibition) at 10uM” value was -37.1%. In the case of CC(=O)Oc1ccc2oc(=O)c3c(c2c1)CCCN3C(=O)CN1CCN(c2ncccn2)CC1, the “hERG current change (%, negative = inhibition) at 10uM” value is reported as -7.91%. In the case of CCOC(=O)N1CCN(C(=O)c2cccn3c(=O)c4sccc4nc23)CC1, the “hERG current change (%, negative = inhibition) at 10uM” value is reported as -35.9%. For Cc1ccc(C)c(NC(=S)NNC(=O)c2csc3c2CCC(C)C3)c1 (centres unmarked), the “hERG current change (%, negative = inhibition) at 10uM” value was 3.17%. CCOC(=O)c1cc(-c2ccncc2)nc2c1c(C)nn2C was tested, and the “hERG current change (%, negative = inhibition) at 10uM” value was -14.8%. In the case of CC(C)N(C(=O)N1CCC(c2nc(-c3ccncc3)no2)CC1)C(C)C, the “hERG current change (%, negative = inhibition) at 10uM” value is reported as -15.3%. With NC(=O)C(c1ccccn1)c1ncc(C(F)(F)F)cc1Cl (centres unmarked) the “hERG current change (%, negative = inhibition) at 10uM” value was 11.7%. With Cc1cccc(CSc2ccc3nnc(-c4ccccn4)n3n2)c1 the “hERG current change (%, negative = inhibition) at 10uM” value was -75.7%. In the case of Cc1ccc(S(=O)(=O)NCC(c2ccccc2)N2CCCCC2)cc1 (centres unmarked), the “hERG current change (%, negative = inhibition) at 10uM” value is reported as 1.79%. In the case of COc1ccc(N2CCN(CCCNC(=O)c3ccc(CS(=O)(=O)c4ccc(Cl)cc4)o3)CC2)cc1, the “hERG current change (%, negative = inhibition) at 10uM” value is reported as -77.1%. In the case of CCCC1Cc2nc(Cl)c(C#N)cc2CO1 (centres unmarked), the “hERG current change (%, negative = inhibition) at 10uM” value is reported as 15.6%. In the case of Cc1cc(N2CCN(C)CC2)nc2ccc(NC(=S)N3CCCCCC3)cc12, the “hERG current change (%, negative = inhibition) at 10uM” value is reported as -67.2%. In the case of Cc1ccc(C(=O)N2CCN(CCNC(=O)C(=O)NC(C)C)CC2)cc1, the “hERG current change (%, negative = inhibition) at 10uM” value is reported as 9.12%. COc1ccccc1/C=C/CN1CCC(CO)(Cc2ccccc2)CC1 was tested, and the “hERG current change (%, negative = inhibition) at 10uM” value was -37.9%. For COc1ccc(CNC(=O)c2cc(-c3cccs3)on2)cc1, the “hERG current change (%, negative = inhibition) at 10uM” value was -2.38%. O=C(c1ccc(Cn2cc(Cl)c([N+](=O)[O-])n2)cc1)N1CCN(Cc2ccccc2)CC1 was tested, and the “hERG current change (%, negative = inhibition) at 10uM” value was -12.5%. With COc1ccc(C(c2nnnn2Cc2cccs2)N2CCN(c3ccccc3F)CC2)cc1 (centres unmarked) the “hERG current change (%, negative = inhibition) at 10uM” value was 4.04%. In the case of C[C@@H]1C(=O)O[C@H]2[C@H](O)[C@@]34[C@H]5C[C@@H](C(C)(C)C)[C@]36[C@@H](OC(=O)[C@@H]6O)O[C@@]4(C(=O)O5)[C@@]12O, the “hERG current change (%, negative = inhibition) at 10uM” value is reported as 21.2%. N#Cc1cc([N+](=O)[O-])cnc1N(CCO)CCO was tested, and the “hERG current change (%, negative = inhibition) at 10uM” value was -1.1%. In the case of NC(=O)CSc1nc2ccccc2c(=O)n1Cc1ccco1, the “hERG current change (%, negative = inhibition) at 10uM” value is reported as -36%. O=C(Nc1ccc(Br)c(Br)c1)C1CCCO1 (centres unmarked) was tested, and the “hERG current change (%, negative = inhibition) at 10uM” value was 3.39%. With CNC(=S)N1CCN(CCN=Cc2c(O)n(-c3ccc(C)cc3)c(=S)[nH]c2=O)CC1 the “hERG current change (%, negative = inhibition) at 10uM” value was 21.2%. With O=C(CCCN1C(=O)C2CCCCN2C1=O)N1CCN(c2ccc([N+](=O)[O-])cc2)CC1 (centres unmarked) the “hERG current change (%, negative = inhibition) at 10uM” value was -74.7%. In the case of CCN1C(=O)/C(=C\N2CCN(c3ccc(F)cc3)CC2)SC1=S, the “hERG current change (%, negative = inhibition) at 10uM” value is reported as 15.5%. For CC(=O)c1ccc(N2C(=NC(=O)COc3ccccc3)SC3CS(=O)(=O)CC32)cc1 (centres unmarked), the “hERG current change (%, negative = inhibition) at 10uM” value was -3.89%. O=C(Nc1ncccc1Cl)C(Sc1ccccc1)c1ccccc1 (centres unmarked) was tested, and the “hERG current change (%, negative = inhibition) at 10uM” value was 8.58%. With COc1ccc(CSc2cccc3cccnc23)cc1[N+](=O)[O-] the “hERG current change (%, negative = inhibition) at 10uM” value was 1.59%. In the case of c1ccc(-c2cccc(-c3ccccc3)n2)cc1, the “hERG current change (%, negative = inhibition) at 10uM” value is reported as 18.4%. For Clc1ccc(C(CCN2CCCC2)Cc2ccccc2)cc1 (centres unmarked), the “hERG current change (%, negative = inhibition) at 10uM” value was -62.7%. COc1ccc(NC(=O)CCCCCN2C(=O)CCC2=O)cc1Cl was tested, and the “hERG current change (%, negative = inhibition) at 10uM” value was -2.22%.
